Screening results as filed in PubChem.
KLF5 inh: kruppel-like factor 5 inhibition | inhibition, % at 5 µM | hit rate 0.23% among 290,000 | AID 1700 | DLD-1 KLF5 promoter-luciferase reporter, luminescence;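 active = inhibition above a per-plate limit of that plate's mean compound inhibition plus 3 SD, cut at about 60% in these data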;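 also: higher means less KLF5 promoter-driven luciferase light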
Mdm2-MdmX inh: inhibitors of human Mdm2/MdmX interaction; O15151+Q00987; SaOS-2 split-luciferase Mdm2/MdmX complementation, luminescence; inhibition, % at 8 µM; hit rate 3% among 330,000;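 active = inhibition of at least 50% at 8 µM in the primary screen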
Target sequence (O15151 whole entry, looked up): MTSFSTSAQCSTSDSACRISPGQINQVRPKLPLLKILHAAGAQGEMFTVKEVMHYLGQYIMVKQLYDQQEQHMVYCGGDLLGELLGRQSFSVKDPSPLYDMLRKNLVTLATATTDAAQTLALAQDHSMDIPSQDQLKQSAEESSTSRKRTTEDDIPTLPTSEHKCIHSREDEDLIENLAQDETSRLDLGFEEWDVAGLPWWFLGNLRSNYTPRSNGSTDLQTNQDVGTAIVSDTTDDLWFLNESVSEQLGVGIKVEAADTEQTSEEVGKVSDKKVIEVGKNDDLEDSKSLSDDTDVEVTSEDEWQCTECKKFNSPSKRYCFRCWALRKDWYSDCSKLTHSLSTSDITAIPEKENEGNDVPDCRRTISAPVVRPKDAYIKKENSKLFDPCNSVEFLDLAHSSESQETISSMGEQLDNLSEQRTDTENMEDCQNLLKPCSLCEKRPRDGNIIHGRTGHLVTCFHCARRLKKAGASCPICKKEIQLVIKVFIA
Target sequence (Q00987 whole entry, looked up): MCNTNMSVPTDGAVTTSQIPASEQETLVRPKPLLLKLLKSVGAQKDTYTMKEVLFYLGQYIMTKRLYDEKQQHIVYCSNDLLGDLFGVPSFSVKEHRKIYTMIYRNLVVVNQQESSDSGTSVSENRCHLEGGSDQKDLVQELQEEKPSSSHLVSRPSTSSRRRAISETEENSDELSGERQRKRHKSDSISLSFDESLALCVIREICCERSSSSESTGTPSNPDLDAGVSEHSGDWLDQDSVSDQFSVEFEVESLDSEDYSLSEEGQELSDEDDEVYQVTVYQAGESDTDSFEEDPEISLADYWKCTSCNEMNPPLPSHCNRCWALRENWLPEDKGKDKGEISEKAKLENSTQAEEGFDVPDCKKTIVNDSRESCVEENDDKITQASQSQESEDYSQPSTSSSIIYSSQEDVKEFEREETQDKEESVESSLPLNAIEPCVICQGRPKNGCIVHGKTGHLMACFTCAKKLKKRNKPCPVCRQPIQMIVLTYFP
Jurkat NFkB inh: inhibitors of the PMA/ionomycin-induced NF-kB reporter in Jurkat cells; inhibition, % at 4 µM; AID 435003; PMA/ionomycin-induced NF-kB luciferase reporter, luminescence; hit rate 0.53% among 330,000; in the data active = inhibition above about 50%
Gli-Sufu antag: antagonists of Gli-Sufu signaling; Sufu-KO-LIGHT fibroblasts, Gli luciferase reporter luminescence; inhibition, % at 5 µM; hit rate 0.74% among 340,000;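 active = inhibition above about 55%, limit read from the data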
697 NFkB inh: inhibitors of the PMA/ionomycin-induced NF-kB reporter in 697 B cells; 697 B-cell NF-kB luciferase reporter, 16 h; AID 435022; inhibition, % at 4 µM; hit rate 0.33% among 330,000; in the data active = inhibition above about 35%
aSyn UTR inh: MLPCN primary screen, SNCA 5' untranslated region. alpha-synuclein 5'UTR reporter, inhibitor activity. inhibition, % (tested at 7.5 µM). hit rate 0.82% among 300,000. AID 1813; in the data active = inhibition above about 60%;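 also: H4 neuroglioblastoma cells stably carrying SNCA 5'UTR luciferase fusion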
Mdm2 MdmX conf: confirmation of human Mdm2/MdmX interaction inhibitors | shares compounds with Mdm2-MdmX inh | Mdm2-MdmX binding, luminescent assay | inhibition, % at 8 µM | hit rate 55% among 10,000; in the data active = inhibition above about 40%
Full FLuc ctr: counter-screen for Mdm2/MdmX inhibitors: full-length luciferase | inhibition, % at 8 µM | SaOS-2 full-length luciferase counterscreen, luminescence | shares compounds with Mdm2-MdmX inh | hit rate 77% among 6,200;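 active = mean inhibition at 8 µM reaching about 37%, which flags the compound as non-specific, limit read from the data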;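 also: p53-null SaOS-2 cells with luciferase driven by a doxycycline-inducible promoter; compound on cells about two nights before reading with doxycycline added after day one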
Hits are given with their value. Rows were chosen to be rich in hits. Some 4.1% of all compounds tested hit in one or more screens of this group.

Results for Cc1ccc(CNCc2cc3c(C(C)(C)C)nn(-c4ccccc4)c3[nH]c2=O)cc1 ?
KLF5 inh: inactive; Mdm2-MdmX inh: 50; Jurkat NFkB inh: inactive; Gli-Sufu antag: inactive; 697 NFkB inh: inactive; aSyn UTR inh: inactive; Mdm2 MdmX conf: inactive

How did CN(C)S(=O)(=O)c1cccc(NC(=O)c2sccc2-c2ccccc2)c1 do in these assays?
KLF5 inh: inactive; Mdm2-MdmX inh: inactive; Jurkat NFkB inh: inactive; Gli-Sufu antag: inactive; 697 NFkB inh: inactive; aSyn UTR inh: inactive

Results for Cc1ccc(C)c(CSC2=NN3CCCC(=O)N=C3S2)c1 ?
KLF5 inh: inactive; Mdm2-MdmX inh: inactive; Jurkat NFkB inh: inactive; Gli-Sufu antag: inactive; 697 NFkB inh: inactive; aSyn UTR inh: inactive

How did O=c1oc2ccccc2cc1-c1cn2ccccc2n1 do in these assays?
KLF5 inh: inactive; Mdm2-MdmX inh: 76; Jurkat NFkB inh: inactive; Gli-Sufu antag: inactive; 697 NFkB inh: inactive; aSyn UTR inh: 98; Mdm2 MdmX conf: 62; Full FLuc ctr: 72

What do the screens show for `O=C(/C=C/c1ccc(Cl)cc1Cl)Nc1cccc(S(=O)(=O)NC2=NCCC2)c1`?
KLF5 inh: inactive; Mdm2-MdmX inh: inactive; Jurkat NFkB inh: inactive; Gli-Sufu antag: inactive; 697 NFkB inh: inactive; aSyn UTR inh: inactive

How did COc1cc2c(cc1OC)CN(C(=O)c1cccs1)CC2 do in these assays?
KLF5 inh: inactive; Mdm2-MdmX inh: inactive; Jurkat NFkB inh: inactive; Gli-Sufu antag: inactive; 697 NFkB inh: inactive; aSyn UTR inh: inactive

How did CC(C)(C)n1nnnc1C(c1ccccn1)N(Cc1ccccc1)Cc1ccc(Cl)cc1 (centres undefined) do in these assays?
KLF5 inh: inactive; Mdm2-MdmX inh: 60; Jurkat NFkB inh: inactive; Gli-Sufu antag: inactive; 697 NFkB inh: inactive; aSyn UTR inh: inactive; Mdm2 MdmX conf: inactive

Results for Cc1cccn2c(CN3CCNC(=O)CC3)c(C(=O)N(C)CCc3ccccc3)nc12 ?
KLF5 inh: inactive; Mdm2-MdmX inh: inactive; Jurkat NFkB inh: inactive; Gli-Sufu antag: inactive; 697 NFkB inh: inactive; aSyn UTR inh: inactive

Results for COc1ccc(C(=O)NCC(=O)OCC(=O)Nc2sccc2C#N)cc1OC ?
KLF5 inh: inactive; Mdm2-MdmX inh: inactive; Jurkat NFkB inh: inactive; Gli-Sufu antag: inactive; 697 NFkB inh: inactive; aSyn UTR inh: inactive

Results for Cc1cccc(NC(=O)C(C)Sc2nc3ccccc3c(=O)n2CCCN2CCOCC2)c1 (centres undefined) ?
Mdm2-MdmX inh: 88.6; Jurkat NFkB inh: inactive; Gli-Sufu antag: inactive; 697 NFkB inh: inactive; Mdm2 MdmX conf: 70.5; Full FLuc ctr: 51.4

What do the screens show for `O=C(CCS(=O)(=O)c1ccc(F)cc1)Nc1nc(-c2ccncc2)cs1`?
KLF5 inh: inactive; Mdm2-MdmX inh: 89; Jurkat NFkB inh: inactive; Gli-Sufu antag: inactive; 697 NFkB inh: inactive; aSyn UTR inh: inactive; Mdm2 MdmX conf: 68; Full FLuc ctr: inactive

Results for C=CCn1c(SCC(=O)c2[nH]c(C)c(C(=O)OCC)c2C)nc2scc(-c3ccccc3)c2c1=O ?
KLF5 inh: inactive; Mdm2-MdmX inh: 95; Jurkat NFkB inh: inactive; Gli-Sufu antag: inactive; 697 NFkB inh: inactive; aSyn UTR inh: inconclusive; Mdm2 MdmX conf: 60; Full FLuc ctr: 46

How did CC(C)c1nnc(NC(=O)CCS(=O)(=O)c2nc(-c3cccs3)cc(C(F)(F)F)n2)s1 do in these assays?
KLF5 inh: inactive; Mdm2-MdmX inh: 95; Jurkat NFkB inh: inactive; Gli-Sufu antag: inactive; 697 NFkB inh: inactive; aSyn UTR inh: inactive; Mdm2 MdmX conf: 44; Full FLuc ctr: 63

Results for O=C(NCCCN1CCOCC1)c1ccc(-n2nc(C(F)(F)F)cc2-c2cccs2)cc1 ?
KLF5 inh: inactive; Mdm2-MdmX inh: 76.6; Jurkat NFkB inh: inactive; Gli-Sufu antag: inactive; 697 NFkB inh: inactive; aSyn UTR inh: inactive; Mdm2 MdmX conf: inactive

Results for CCCCCCCC#Cc1ccccc1/C=N/S(=O)c1ccc(C)cc1 (centres undefined) ?
KLF5 inh: inactive; Mdm2-MdmX inh: inactive; Jurkat NFkB inh: inactive; Gli-Sufu antag: inactive; 697 NFkB inh: inactive

How did CCCNC(=O)c1ccc2c(=O)c(O)c(-c3ccc(OC)cc3)[nH]c2c1 do in these assays?
Mdm2-MdmX inh: 50; Jurkat NFkB inh: inactive; Gli-Sufu antag: inactive; 697 NFkB inh: inactive; aSyn UTR inh: 88; Mdm2 MdmX conf: inactive

How did CCOc1ccc(S(=O)(=O)N2CCOCC2)cc1NC(=O)CSCc1ccc(C)cc1 do in these assays?
Mdm2-MdmX inh: 52; Jurkat NFkB inh: inactive; Gli-Sufu antag: inactive; 697 NFkB inh: inactive; Mdm2 MdmX conf: 56; Full FLuc ctr: 54

How did CCOC(=O)c1ccc2ncc(C(=O)OCC)c(Nc3ccc(N4CCOCC4)cc3)c2c1 do in these assays?
KLF5 inh: inactive; Mdm2-MdmX inh: 68; Jurkat NFkB inh: inactive; Gli-Sufu antag: inactive; 697 NFkB inh: inactive; aSyn UTR inh: inactive; Mdm2 MdmX conf: 55; Full FLuc ctr: 55

How did NC(=O)c1ccsc1NC(=O)c1ccc([N+](=O)[O-])o1 do in these assays?
Mdm2-MdmX inh: 57; Jurkat NFkB inh: inactive; Gli-Sufu antag: inactive; 697 NFkB inh: inactive; Mdm2 MdmX conf: inactive

What do the screens show for `CC[C@]12c3[nH]c4ccc(Cl)cc4c3CCN1C(=O)[C@@H](CC(=O)NC/C=C(\C)CCC=C(C)C)C[C@@H]2C(=O)N1CCN(C(=O)C2CC2)CC1`?
Mdm2-MdmX inh: 70; Gli-Sufu antag: inactive; 697 NFkB inh: inactive; Mdm2 MdmX conf: inactive; Full FLuc ctr: 71

Results for COCC(C)n1c(SCC(=O)N2CCc3ccccc3C2)nc2ccccc2c1=O (centres undefined) ?
KLF5 inh: inactive; Mdm2-MdmX inh: inactive; Jurkat NFkB inh: inactive; Gli-Sufu antag: inactive; 697 NFkB inh: inactive; aSyn UTR inh: inactive

How did Cc1ccc(-c2ccc(OC(=O)c3ccc(=O)[nH]c3)c(C)c2)cc1 do in these assays?
KLF5 inh: inactive; Mdm2-MdmX inh: inactive; Jurkat NFkB inh: inactive; Gli-Sufu antag: inactive; 697 NFkB inh: inactive; aSyn UTR inh: inactive

How did COc1ccc(CCN2C(=O)c3[nH]nc(-c4ccccc4O)c3C2c2cccc(Cl)c2)cc1 (centres undefined) do in these assays?
KLF5 inh: inactive; Mdm2-MdmX inh: 76; Jurkat NFkB inh: inactive; Gli-Sufu antag: inactive; 697 NFkB inh: inactive; aSyn UTR inh: inactive; Mdm2 MdmX conf: 57; Full FLuc ctr: 74

Results for CC[C@]12c3[nH]c4ccccc4c3CCN1C(=O)C(CC(=O)NC/C=C(\C)CCC=C(C)C)C[C@@H]2C(=O)N1CCN(C(=O)c2ccco2)CC1 (some centres undefined) ?
Mdm2-MdmX inh: 54; Jurkat NFkB inh: inactive; Gli-Sufu antag: inactive; 697 NFkB inh: inactive; Mdm2 MdmX conf: inactive
